Assay outcomes deposited in PubChem by National Center for Advancing Translational Sciences (NCATS).
MARV entry inh: inhibitors of Marburg virus binding or cell entry; Marburg virus pseudotyped entry inhibition, cell reporter; Potency, µM (titrated, usually from 37.8 µM), usual class: inhibitors; actives 1.8% (n = 300,000); calls by dose curve; tested in HEK293 cells
HCMV inh: blocks human cytomegalovirus replication | HFF cells, HCMV-luciferase reporter, 72 h; hits give low values | actives 4.5% (n = 410,000) | activity change, negative = inhibition, % at 57.5 µM; in the data active = activity change below about -60%; inconclusive = no clear call, values can overlap the other calls; inactive = above about -39%
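Human foreskin fibroblasts infected with luciferase-reporter HCMV at MOI 1 PFU/cell, compounds at two doses. Luciferase measured 72 h post infection; normalized to buffer-only basal and Salinomycin (10uM) controls.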
Lassa entry inh: blocks Lassa virus binding to or entry into cells | Lassa virus pseudotype entry inhibition, cell reporter | Potency, µM (highest dose often 37.9 µM), actives largely listed as inhibitors | actives 1.2% (n = 300,000); calls by dose curve; tested in HEK293 cells; also: nearly all actives have a fitted effect of over 50% in size
FMDV antiviral: antivirals against foot and mouth disease virus; AID 1159524; FMDV antiviral cell-based qHTS; actives 1.2% (n = 410,000); Potency, µM (top dose mostly 57.9 µM), actives largely listed as inhibitors; calls by dose curve; tested in HEK293T cells; also: read-out not given here; nearly all actives have a fitted effect of over 45% in size
Large screens that a line does not name were inactive; ! = a repeat was not active. Only some compounds are listed: those with a hit (about 6.2% of all), similar ones and a draw of the others.

CC(C)NC(=O)c1n[nH]c(=O)c2ccccc12	none
CCCCCCN1C[C@@H](O)[C@H](n2cc(COC(=O)c3ccccc3)nn2)C[C@@H]1c1ccc(OC)cc1	HCMV inh -101.5 (no result: MARV entry inh, Lassa entry inh)
CC(C)C[C@H]1CN([C@@H](CC(C)C)CN2CCCC2CN2C(=S)NC[C@@H]2Cc2ccc(O)cc2)C(=S)N1CCc1ccccc1 (stereo partly drawn)	HCMV inh -80 (no result: MARV entry inh, Lassa entry inh)
Cc1ccc(N2CCN(C(=O)c3ccccc3NC(=O)c3ccccc3C(=O)O)CC2)cc1	HCMV inh -103, Lassa entry inh inconclusive
O=C1NC(=O)N(CCNc2ncc(C(F)(F)F)cc2Cl)C(=O)C1Cc1ccc(Cl)cc1 (stereo not drawn)	MARV entry inh inconclusive
O=C(Nc1cc(C(F)(F)F)ccc1N1CCCCC1)c1ccco1	MARV entry inh inconclusive, HCMV inh inconclusive
O=C(O)c1cc(O)c2c(c1)[C@H]([C@H]1c3cc(C(=O)O)cc(O)c3C(=O)c3c(O[C@@H]4O[C@H](CO)[C@@H](O)[C@H](O)[C@H]4O)cccc31)c1cccc(OC3O[C@H](CO)[C@@H](O)[C@H](O)[C@H]3O)c1C2=O (stereo partly drawn)	HCMV inh -101, FMDV antiviral inconclusive (no result: MARV entry inh, Lassa entry inh)
CC(=O)NC(c1cc(Cl)c2cccnc2c1O)C(C)C (stereo not drawn)	HCMV inh -97.8 (no result: MARV entry inh, Lassa entry inh)
Cc1ccc(-c2nc(C(=O)NCCCN(C)C)cc3c2[nH]c2ccccc23)cc1	HCMV inh -98, FMDV antiviral inconclusive (no result: MARV entry inh, Lassa entry inh)
O=C(NC1CCN(Cc2ccccc2)CC1)c1cccc(S(=O)(=O)Nc2ccc(F)cc2)c1	HCMV inh -77.0 (no result: MARV entry inh, Lassa entry inh)
CCOc1ccccc1NC(=O)CSc1nc2cc(O)ccc2c(=O)n1-c1ccc(OC)c(OC)c1	HCMV inh -72, FMDV antiviral inconclusive (no result: MARV entry inh, Lassa entry inh)
COc1ccc(-c2nn(-c3ccccc3)cc2/C=C2/SC(=S)N(CCC(=O)O)C2=O)c(C)c1	MARV entry inh inconclusive, FMDV antiviral 32µM
CC1=Nc2cc(C(=O)O)ccc2Sc2c(C)ccc(C)c21	MARV entry inh inconclusive
COc1ccc(OCc2nc3ccccc3[nH]2)cc1	MARV entry inh inconclusive, Lassa entry inh inconclusive (no result: FMDV antiviral)
OCC1(CCCc2ccccc2)CCN(Cc2cnc(N3CCOCC3)s2)CC1	MARV entry inh inconclusive, Lassa entry inh 11.2µM, FMDV antiviral inconclusive
CCCCn1c(NC(=O)CC)c(C#N)c2nc3ccccc3nc21	none
CCOC(=O)CCC(NC(=O)CC(=O)NC(CCC(=O)OCC)C(=O)OCC)C(=O)OCC (stereo not drawn)	HCMV inh -95.7 (no result: MARV entry inh, Lassa entry inh)
COc1cc(C(=O)N/N=C(\C)Cc2ccccc2)cc(OC)c1OC	MARV entry inh inconclusive, HCMV inh -91.5, Lassa entry inh inconclusive
Ic1ccccc1CN[C@@H]1C2CCN(CC2)[C@@H]1C(c1ccccc1)c1ccccc1	HCMV inh -99, FMDV antiviral inconclusive (no result: MARV entry inh, Lassa entry inh)
c1ccc2c(c1)nnn2Cn1nnc2ccccc21	HCMV inh -63 (no result: MARV entry inh, Lassa entry inh)
C(=N\c1nccs1)/c1cccnc1	none
N#CC1=C(SCC(=O)NC23CC4CC(CC(C4)C2)C3)NC(=O)C(C#N)C12CCCCC2 (stereo not drawn)	MARV entry inh inconclusive, HCMV inh -66.1, FMDV antiviral inconclusive
Cc1ccc(C(=O)CN2C(=O)c3ccccc3S2(=O)=O)cc1	MARV entry inh inconclusive, HCMV inh -88, Lassa entry inh inconclusive, FMDV antiviral 14µM
Cc1cccc(NC(=O)CSc2nnc(CNC(=O)c3ccc(S(=O)(=O)N(C)C)cc3)n2-c2cccc(C)c2)c1	Lassa entry inh 14µM
CCN(CC)CCn1c2c(c(SCC(=O)Nc3ccc(C)c(F)c3)nc1=O)CCC2	HCMV inh -98.6
CCCCNC(=O)C1=C(N)C(C(=O)Nc2ccc(C)c(S(=O)(=O)N3CCCCC3)c2)SC1=Nc1ccc(C)cc1C (stereo not drawn)	MARV entry inh 12.6µM
Cc1ccc(C)c(C(=O)COC(=O)CCN2C(=O)C3C4CCC(C4)C3C2=O)c1 (stereo not drawn)	none
COc1ccc(N2CCN(C(c3cccc(OC)c3OC)c3nnnn3C3CCCC3)CC2)cc1 (stereo not drawn)	MARV entry inh inconclusive, Lassa entry inh 2.82µM
CCCn1c(Sc2nnnn2-c2ccccc2)n[nH]c1=O	HCMV inh -105.9
Cn1cc(CN2CCCC(C(=O)Nc3ccc(-c4cccc(F)c4)cc3)C2)cn1 (stereo not drawn)	HCMV inh -72, FMDV antiviral inconclusive (no result: MARV entry inh, Lassa entry inh)
NS(=O)(=O)c1ccc(Cc2ncc(C(F)(F)F)cc2Cl)s1	MARV entry inh inconclusive
C/C(=C\c1ccc2c(c1)OCO2)C1Nc2cccc3cccc(c23)N1	HCMV inh inconclusive (no result: MARV entry inh, Lassa entry inh)
CCCCN(C)CCNC(=O)c1cn(C)c(=O)c2c1c1ccccc1n2C	MARV entry inh 11.2µM
COc1ccc(C(C)(O)c2nc(/C=C/c3ccccc3)cs2)cc1 (stereo not drawn)	none (no result: MARV entry inh, Lassa entry inh)
COc1c2ccc(OCC/C(C)=C/C(=O)C=C(C)C)cc2nc2occc12	HCMV inh -101 (no result: MARV entry inh, Lassa entry inh)
CC1CN(S(=O)(=O)c2ccc(C(=O)Nc3nc(-c4cc5ccccc5o4)cs3)cc2)CC(C)O1 (stereo not drawn)	MARV entry inh inconclusive, Lassa entry inh inconclusive, FMDV antiviral inconclusive
Cc1sc2ncnc(N3CCCCC3)c2c1C	HCMV inh inconclusive, FMDV antiviral inconclusive
Cc1ccc(C2c3[nH]c4ccccc4c3CCN2C(=O)CSc2ccccc2)cc1 (stereo not drawn)	Lassa entry inh 10µM (no result: MARV entry inh)
CC1(C)c2ccccc2C(=O)c2ccccc21	Lassa entry inh inconclusive
Cc1cc(NC2CCCC2)n2ncc(-c3ccccc3)c2n1	MARV entry inh inconclusive, HCMV inh -90, Lassa entry inh inconclusive, FMDV antiviral 40µM
O=C1N/C(=N/N=C/c2ccc(O)cc2)SC1Cc1ccccc1 (stereo not drawn)	Lassa entry inh 1.5µM
CCN(CC)c1ccc([N+](=O)[O-])cc1/C=N/NC(=O)CC#N	none
CCc1ccc(NC(=O)CSc2nc3ccccc3c(=O)n2CCC(=O)NC2CCCCC2)cc1	none (no result: MARV entry inh)
CCOc1ccc(N2CC(C(=O)Nc3cc(C)on3)CC2=O)cc1 (stereo not drawn)	none
COc1ccccc1N1CCN(C(=O)c2oc3ccccc3c2C)CC1	MARV entry inh inconclusive, Lassa entry inh inconclusive
O=C1CC(c2ccco2)CC2=C1C1c3ccccc3C(=O)N1c1ccccc1N2 (stereo not drawn)	MARV entry inh inconclusive
Cc1ccc(C(=O)N2CCN(c3ncnc4c3cnn4-c3ccccc3)CC2)cc1	HCMV inh -77 (no result: MARV entry inh, Lassa entry inh, FMDV antiviral)
Cc1noc2ncnc(N3CCN(c4ccc(F)cc4)CC3)c12	HCMV inh -68, FMDV antiviral inconclusive
COc1cccc(/C=C/C2=CC(C)(C)NC(=S)N2)c1	Lassa entry inh inconclusive
OCC1(Cc2ccc(Cl)cc2)CCN(Cc2ccc3nsnc3c2)CC1	MARV entry inh inconclusive
Cc1ccc(S(=O)(=O)N2CCCc3cc(NS(=O)(=O)c4cccc(Cl)c4)ccc32)cc1	Lassa entry inh inconclusive, FMDV antiviral inconclusive (no result: MARV entry inh)
CC(C)CC1Nc2ncnc(N3CCOCC3)c2N(Cc2ccc(Cl)cc2)C1=O (stereo not drawn)	HCMV inh -101.3! (no result: MARV entry inh, Lassa entry inh)
Cc1ccc(C)c(N2CCN(C(=O)c3ccc4nc(-c5ccco5)c(-c5ccco5)nc4c3)CC2)c1	MARV entry inh inconclusive
CC1CC(C)(C)N(C(=O)CSc2ccc(-c3ccc(F)cc3)nn2)c2ccccc21 (stereo not drawn)	MARV entry inh inconclusive, HCMV inh -87 (no result: FMDV antiviral)
CC(C)(C)N(NC(=O)Nc1ccc(F)cc1)C(=O)c1ccccc1	none
CCOc1ccc2[nH]c(=O)c(CN(CCO)C3(c4nnnn4C4CCCCC4)CCCCC3)cc2c1	MARV entry inh inconclusive, HCMV inh -60.6, FMDV antiviral inconclusive
